Inhibition data for 27 molecules are collected here from ChEMBL document CHEMBL1157539, “Thousands of chemical starting points for antimalarial lead identification” (Nature, 2010).

What all share (assay type): functional
Experiment [1] concerns Plasmodium falciparum. Nature of the experiment: GSK_TCMDC: Inhibition of Plasmodium falciparum 3D7 in whole red blood cells, using parasite LDH activity as an index of growth. Test compounds present at 2uM.
In experiment [2] the test system is Plasmodium falciparum. Briefly: GSK_TCMDC: Inhibition of Plasmodium falciparum Dd2 in whole red blood cells, using parasite LDH activity as an index of growth. Test compounds present at 2uM.
A further experiment deals with HepG2. Briefly: GSK_TCMDC: Percent inhibition of human HepG2 cell line. Test compounds present at 10uM.

For orientation: Inhibition means the change of the read-out against control, counted positive when it falls. Regarding `O=C(Nc1cccc(-c2nn3ccccc3c2-c2ccnc(Nc3cccc(N4CCCC4=O)c3)n2)c1)c1cc(F)ccc1F`, the Inhibition in the experiment with Plasmodium falciparum [1] is 99%; in the experiment on Plasmodium falciparum [2], 51%; in the experiment on HepG2 it was 59%.

On to `COc1ccc(N2CCN(c3nc(Nc4ccc(NC(C)=O)cc4)nc(N4CCCC4)n3)CC2)cc1`, for which the Inhibition with Plasmodium falciparum [1] turned out to be 91%; with Plasmodium falciparum [2], 38%; with HepG2 it was 0%.

As to `Cl.N=c1n(Cc2ccc(Cl)cc2)c2ccccc2n1CC(O)c1ccc(Cl)c(Cl)c1` (stereo unspecified), the Inhibition with Plasmodium falciparum [1] turned out to be 98%; in the experiment on Plasmodium falciparum [2], 99%; in the experiment on HepG2 it was 58%.

`COc1ccccc1CCNc1ncc(F)c(N[C@@H](Cc2ccccc2)C(=O)NCCc2ccccc2)n1.O=C(O)C(F)(F)F`: the Inhibition with Plasmodium falciparum [1] is given as 90%; in the experiment on Plasmodium falciparum [2] it was 83%; in the experiment with HepG2 it was 7%.

In the case of `COc1ccc(-c2cnc3ccc(NCc4ccc(F)cc4)nn23)cc1OC`, the Inhibition with Plasmodium falciparum [1] is given as 97%; in the experiment with Plasmodium falciparum [2], 99%; with HepG2, 35%.

As for `C[C@H](Cc1ccc(C[C@@H](C)NCC(O)c2cc(Cl)c(N)c(Cl)c2)cc1)NCC(O)c1cc(Cl)c(N)c(Cl)c1` (stereo partly specified), the figures for the Inhibition in the experiment with Plasmodium falciparum [1], in the experiment with Plasmodium falciparum [2] and in the experiment with HepG2 were 98%, 50% and 26%, respectively.

As to `Cl.O=C(Nc1ccnc2ccccc12)NC1CCN(Cc2ccccc2)CC1`, the values for the Inhibition with Plasmodium falciparum [1], in the experiment with Plasmodium falciparum [2] and in the experiment with HepG2 were 96%, 43% and 18%, respectively.

Consider `COc1ccc(NC(=O)[C@H](Cc2ccccc2)Nc2cc(C)nc(NCCc3cccnc3)n2)cc1.O=C(O)C(F)(F)F`, for which the Inhibition in the experiment with Plasmodium falciparum [1] is recorded as 98%; in the experiment with Plasmodium falciparum [2] it was 5%; in the experiment on HepG2, 11%.

On to `Cc1cc(N(C)C)nc(Nc2ccc(NC(=O)c3ccccc3C)cc2)n1`, for which the Inhibition in the experiment on Plasmodium falciparum [1] came out at 93%; in the experiment with Plasmodium falciparum [2], 16%; with HepG2, 0%.

Regarding `COC(=O)c1cccc(CN(CCC(O)(C(F)(F)F)C(F)(F)F)C(=O)CC2CCCC2)c1`, the Inhibition is reported as 98% in the experiment on Plasmodium falciparum [1], 53% with Plasmodium falciparum [2] and 0% with HepG2.

Take `Cc1nc2nc(N)nc(N)c2c(C)c1Cc1ccc(C(N)=O)cc1.Cl`: the results for the Inhibition with Plasmodium falciparum [1], with Plasmodium falciparum [2] and in the experiment with HepG2 were 97%, 0% and 55%, respectively.

As to `O=C(Nc1cccc(CN2CCCN(Cc3ccc(O)cc3)CC2)c1)c1ccc(Cl)c(Cl)c1.O=C(O)C(F)(F)F`, the Inhibition in the experiment on Plasmodium falciparum [1] stood at 100%; in the experiment with Plasmodium falciparum [2] it was 81%; with HepG2, 22%.

Take `CC1(C)[C@H]2CC[C@@H](CNc3nc(NCCc4c[nH]cn4)nc(Nc4ccc5c(c4)OCO5)n3)[C@@H]1C2`: the Inhibition is given as 100% with Plasmodium falciparum [1], 88% in the experiment on Plasmodium falciparum [2] and 3% in the experiment with HepG2.

In the case of `Cn1cncc1CCCN(Cc1ccc(-c2ccc(C(F)(F)F)cc2)cc1)C(=O)Cn1c(CCc2cccc(F)c2F)cc(=O)c2cccnc21`, the Inhibition in the experiment with Plasmodium falciparum [1] worked out at 85%; in the experiment on Plasmodium falciparum [2] it was 59%; in the experiment on HepG2, 17%.

On to `CCc1cn2c3c(cc(C(=O)N[C@@H](Cc4ccccc4)[C@H](O)CNC4CCOCC4)cc13)N(CC(F)(F)F)S(=O)(=O)CC2.O=CO`, for which the figures for the Inhibition in the experiment with Plasmodium falciparum [1], in the experiment on Plasmodium falciparum [2] and with HepG2 were 98%, 98% and 4%, respectively.

For the molecule `COc1cc2nccc(Nc3ccc4c(cnn4Cc4cccc(F)c4)c3)c2cc1OC.Cl`, the Inhibition was 100% in the experiment on Plasmodium falciparum [1], 99% in the experiment on Plasmodium falciparum [2] and 29% in the experiment on HepG2.

For `CCCN1CCN(c2ccccc2NS(=O)(=O)c2ccc(C(=O)Nc3ccc(Cl)cc3)cc2)CC1.O=C(O)C(F)(F)F`, the Inhibition with Plasmodium falciparum [1] amounted to 84%; in the experiment on Plasmodium falciparum [2], 9%; in the experiment on HepG2 it was 17%.

In the case of `NCc1ccc(CNCc2cccc(-c3ccc(-c4nc5ccccc5[nH]4)cc3)c2)cc1.O=C(O)C(F)(F)F`, the Inhibition in the experiment on Plasmodium falciparum [1] amounted to 100%; in the experiment on Plasmodium falciparum [2], 58%; with HepG2, 10%.

For the molecule `CCc1ccc(-n2c(NC(=O)c3ccccc3)nc3ccc(S(=O)(=O)NC(C)C(C)C)cc32)cc1` (stereo unspecified), the Inhibition in the experiment with Plasmodium falciparum [1] is given as 88%; in the experiment with Plasmodium falciparum [2], 0%; in the experiment on HepG2, 48%.

As to `COCCn1c(C)nc2ccccc2c1=O`, the Inhibition in the experiment with Plasmodium falciparum [1] is 89%; with Plasmodium falciparum [2], 67%; in the experiment with HepG2, 0%.

Turning to `Cc1cc(N[C@@H](Cc2ccccc2)C(=O)NC2CCCC2)nc(NCC2CCCCC2)n1.O=C(O)C(F)(F)F`, the Inhibition in the experiment on Plasmodium falciparum [1] is reported as 100%; in the experiment on Plasmodium falciparum [2] it was 96%; in the experiment on HepG2, 18%.

On to `Cc1cc(N[C@@H](CC(C)C)C(=O)NCCOc2ccccc2)nc(NCCOc2ccccc2)n1.O=C(O)C(F)(F)F`, for which the Inhibition in the experiment with Plasmodium falciparum [1] turned out to be 89%; with Plasmodium falciparum [2], 6%; in the experiment on HepG2 it was 0%.

For the molecule `O=C(NCCN1CCCC1)c1cccc(Nc2nccc(Nc3ccc(Oc4ccccc4)cc3)n2)c1`, the results for the Inhibition with Plasmodium falciparum [1], in the experiment on Plasmodium falciparum [2] and in the experiment on HepG2 were 100%, 18% and 33%, respectively.

`Fc1ccc2[nH]c(-c3ccc(-c4ccc(CNCCc5ccncc5)cc4)cc3)nc2c1.O=C(O)C(F)(F)F`: the Inhibition in the experiment on Plasmodium falciparum [1] was 100%; in the experiment on Plasmodium falciparum [2], 97%; in the experiment with HepG2, 23%.

`CN(C)CCN(C)Cc1ccc(-c2ccc3c(Nc4ccc(Cl)cc4F)ccnc3c2)o1`: the Inhibition is on record as 100% in the experiment with Plasmodium falciparum [1], 76% in the experiment on Plasmodium falciparum [2] and 20% with HepG2.

On to `Cc1cccc2nc(-c3ccc(-c4ccc(CN5CCCCC5)cc4)s3)[nH]c12.O=C(O)C(F)(F)F`, for which the Inhibition is 99% in the experiment with Plasmodium falciparum [1], 87% with Plasmodium falciparum [2] and 16% in the experiment with HepG2.

Regarding `COc1ccc2nccc([C@@H](O)CN3CCC(NCc4cnc5c(c4)NC(=O)CS5)C(F)C3)c2c1.Cl` (stereo partly specified), the Inhibition was 90% with Plasmodium falciparum [1], 90% in the experiment on Plasmodium falciparum [2] and 0% with HepG2.
